Assay outcomes: PubChem, The Scripps Research Institute Molecular Screening Center
AHR act: activators of human aryl hydrocarbon receptor; AHR-responsive luciferase reporter cells, luminescence; activation, % at 5 µM; 320,000 compounds, 2.5% hits; AID 2796; in the data active = activation above about 47%
Target sequence (P35869 whole entry, looked up): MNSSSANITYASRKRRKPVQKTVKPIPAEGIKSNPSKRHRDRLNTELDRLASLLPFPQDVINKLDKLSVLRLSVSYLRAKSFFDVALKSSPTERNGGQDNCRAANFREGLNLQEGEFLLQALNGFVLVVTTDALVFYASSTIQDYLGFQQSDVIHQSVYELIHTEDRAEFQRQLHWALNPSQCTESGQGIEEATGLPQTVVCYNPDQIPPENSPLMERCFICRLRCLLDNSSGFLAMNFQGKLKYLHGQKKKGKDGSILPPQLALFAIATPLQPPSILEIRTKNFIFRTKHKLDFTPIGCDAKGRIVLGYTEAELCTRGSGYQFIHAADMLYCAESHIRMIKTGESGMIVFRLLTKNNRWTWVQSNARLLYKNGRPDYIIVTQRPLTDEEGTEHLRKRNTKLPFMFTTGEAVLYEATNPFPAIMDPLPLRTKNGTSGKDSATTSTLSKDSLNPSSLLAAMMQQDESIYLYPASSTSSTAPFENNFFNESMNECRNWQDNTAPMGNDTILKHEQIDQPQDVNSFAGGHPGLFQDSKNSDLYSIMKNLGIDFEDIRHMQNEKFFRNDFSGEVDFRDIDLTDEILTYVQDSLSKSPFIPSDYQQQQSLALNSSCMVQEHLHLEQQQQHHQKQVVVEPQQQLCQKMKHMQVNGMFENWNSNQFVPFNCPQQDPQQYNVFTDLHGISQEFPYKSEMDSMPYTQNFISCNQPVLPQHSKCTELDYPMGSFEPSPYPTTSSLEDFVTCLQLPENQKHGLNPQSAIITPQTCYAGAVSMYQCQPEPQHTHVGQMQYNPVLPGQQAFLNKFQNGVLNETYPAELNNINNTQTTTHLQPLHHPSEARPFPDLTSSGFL
hcDAF12 agonist: activators of H. contortus DAF-12 nuclear receptor | HEK293 hcDAF-12 lit1-tk-luc reporter, luminescence; 0% DMSO, 100% Δ7-dafachronic acid | activation, % at 6.8 µM | 370,000 compounds, 1.4% hits | AID 652067;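 active = activation above the mean of all tested compounds plus 3 SD, cut at about 5.5% in these data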
DAX1 inh-1: inhibitors of human orphan nuclear receptor DAX1 (NR0B1). 340,000 compounds, 0.99% hits. AID 504766. HEK293 Gal4-DAX1 luciferase reporter, luminescence. inhibition, % at 6.75 µM. P51843;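 active = inhibition above the mean over all tested compounds plus 3 SD, cut at about 4.2% in these data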;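 also: inhibition shows as a rise in luminescence from relieved DAX1 repression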
hgDAF12 agonist: activates the H. glycines DAF-12 receptor ligand-binding domain; AID 687014; activation, % at 6.8 µM; 370,000 compounds, 1.8% hits; HEK293 GAL4-hgDAF12 UAS-luciferase reporter, agonist luminescence; normalized to butyrate control;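 active = activation above a cutoff set at the mean of all screened compounds plus 3 SD, cut at about 10% in these data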
DAX1 inh-2: inhibitors of DAX1 repression of SF-1 activated StAR promoter; inhibition, % at 6.8 µM; 370,000 compounds, 1.1% hits; HEK293T StAR-luciferase reporter, SF-1/DAX-1 repression relief;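 active = inhibition above the mean over all tested compounds plus 3 SD, cut at about 3.6% in these data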;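 also: higher inhibition means more luminescence from relief of DAX-1 repression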
ssDAF12 agonist: activates DAF-12 receptor from parasite S. stercoralis. activation, % at 6.8 µM. 370,000 compounds, 1% hits. HEK293 ssDAF-12/GRIP1 lit1-tk-luc reporter, luminescence; % of 3 µM dafachronic acid response;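 active = activation above the mean over all tested compounds plus 3 SD, cut at about 0.9% in these data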
DAX1 conf: confirmation of human DAX1 (NR0B1) inhibitors. HEK293T StAR-promoter luciferase reporter, SF-1/DAX-1 repression. 2,400 compounds, 87% hits. shares compounds with DAX1 inh-2. inhibition, % at 6.8 µM;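 active = inhibition above the average of every tested compound plus 3 SD, cut at about 3.8% in these data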;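 also: active compounds raise luminescence by relieving repression of the StAR reporter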
SF1 mutant ctr: counter-screen for DAX1 inhibitors: nonselective inhibitors with SF-1 AF2 mutant. HEK293 StAR-luciferase, luminescence. AID 652136. shares compounds with DAX1 inh-2. inhibition, % at 6.8 µM. 2,400 compounds, 78% hits;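 active = inhibition above the mean of all tested compounds plus 3 SD, cut at about 3% in these data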
Large screens that a line does not name were inactive (follow-up assays come after a bar, where shown). Shown are actives, neighbours in structure and some others; about 5.7% of the full set was active somewhere.

O=C(NC(Cc1ccccc1)C(=O)OCC(=O)N1CCc2ccccc21)c1ccco1 (centres undefined)	none
O=C1NC[C@H](Cc2ccccc2)N(CC2CCN(CCCC3CCCC3)CC2)C1=O	DAX1 inh-2 5.5 (no result: AHR act) | DAX1 conf inactive | SF1 mutant ctr inactive
CCN(CC)C(=O)c1cnn(-c2ccccc2)c1NC(=O)c1ccco1	none
COc1ccc(-c2cc(=O)oc3c(C)c(OCC(=O)Nc4cccnc4)ccc23)cc1	none
COC(=O)c1c(C)oc2ccc(OC(=O)N3CCOCC3)cc12	none
Cc1cc(NC(=O)NC(=O)c2ccccc2F)no1	DAX1 inh-2 5.2 | DAX1 conf 8.7 | SF1 mutant ctr inactive
Cc1ccc(NC(=O)Nc2ccc3c(c2)OCO3)c(OC(F)F)c1	DAX1 inh-2 5.7 (no result: AHR act) | DAX1 conf 9.1 | SF1 mutant ctr 7.1
Cn1ccc(C(=O)NC(=S)Nc2ccc([N+](=O)[O-])cc2O)n1	DAX1 inh-2 8.3 (no result: AHR act) | DAX1 conf 10 | SF1 mutant ctr 5.8
COc1ccc2oc(C(=O)NCCc3ccccc3)c(C)c2c1	DAX1 inh-2 5.2 | DAX1 conf 7.1 | SF1 mutant ctr inactive
CC(=O)c1ccc(NC(=S)N2CCCC2)cc1	DAX1 inh-2 5.1 (no result: AHR act) | DAX1 conf inactive | SF1 mutant ctr inactive
O=C(O)c1cccc2c1-c1ccc([N+](=O)[O-])cc1C2=O	none (no result: AHR act)
Cc1ccc(C(=O)OCC(=O)N2CCNC2=O)c(C)c1	DAX1 inh-2 6.9 (no result: AHR act) | DAX1 conf 7.1 | SF1 mutant ctr 5.9
COCCCNC(=O)C[C@H]1C[C@H](C(=O)N2CCOCC2)[C@@]2(CCC3CCCC3)c3[nH]c4cc(-c5ccco5)ccc4c3CCN2C1=O	DAX1 inh-2 5.8 (no result: AHR act) | DAX1 conf inactive | SF1 mutant ctr inactive
CSc1ccc(/C=C/C(=O)NC(=O)c2ccccc2O)cc1	hgDAF12 agonist 13, DAX1 inh-2 4.9 | DAX1 conf 8.8 | SF1 mutant ctr 5.8
c1ccc(OCCSc2nnnn2C2CCCCC2)cc1	hgDAF12 agonist 13, DAX1 inh-2 4.5 | DAX1 conf 11 | SF1 mutant ctr 8.3
CC(=O)c1ccc(NC(=S)NCCc2ccc(S(N)(=O)=O)cc2)cc1	none
COc1ccc(C2/C=C\CN(C(=O)c3ccccc3)CC(=O)N2Cc2cccc(F)c2)cc1 (centres undefined)	none (no result: AHR act)
O=C(Nc1cc(S(=O)(=O)N2CCOCC2)ccc1N1CCOCC1)c1cn2ccccc2n1	none
Cc1ccc2nc(SCC(=O)N3CCCC3)[nH]c2c1	DAX1 inh-2 4.8 | DAX1 conf 12.1 | SF1 mutant ctr 6.1
Cc1ccc(OCC(=O)Nc2ccc3c(c2)OC(F)(F)O3)c([N+](=O)[O-])n1	none
Cc1noc(C)c1C(=O)Nc1nc2ccc(Cl)cc2s1	DAX1 inh-2 5.5 | DAX1 conf inactive | SF1 mutant ctr inactive
COc1ccccc1C(=O)NCC1CCN(c2ccc(S(=O)(=O)N3CCOCC3)cc2)CC1	none
CC1=Nc2ccccc2/C1=C/c1sc(=O)n(CC(=O)N2CCCC2)c1O	none
Cc1c(C(=O)Nc2ccccn2)sc2nc3n(c(=O)c12)CCC3	DAX1 inh-2 8.8 | DAX1 conf 9.8 | SF1 mutant ctr 6.1
CCn1c(O)c(C=NCCN2CCOCC2)sc1=S	none
Cc1cccnc1NC(=O)C(C)Oc1ccccc1 (centres undefined)	none
O=C(COc1ccccc1)NNc1nc2c(F)cccc2s1	none
CN1C(=O)CSc2ccc(NC(=O)N3CCc4ccccc43)cc21	DAX1 inh-2 5.9 | DAX1 conf 6.3 | SF1 mutant ctr inactive
Cc1nnc(SCC(=O)N2CCOCC2)s1	none
CCCn1c(C)cc(C(=O)COC(=O)c2cc(=O)[nH]c3ccccc23)c1C	hcDAF12 agonist 6.5, hgDAF12 agonist 11, DAX1 inh-2 5.4 (no result: AHR act) | DAX1 conf 9.3 | SF1 mutant ctr 3.1
CCOc1ccccc1CNS(=O)(=O)c1csc(C(N)=O)c1	none
CC(C)C[C@@H](CN1CCC[C@@H]1CN1C(=S)NC[C@@H]1Cc1ccc(O)cc1)N1C[C@H](Cc2ccc(O)cc2)N(CCc2ccccc2)C1=S	DAX1 inh-2 4.7 (no result: AHR act, DAX1 inh-1) | DAX1 conf inactive | SF1 mutant ctr inactive
C(=N\Nc1nncc2ccccc12)/c1ccccn1	none
CCOc1cc(C(=O)NN=C2CCCC2)cc(OCC)c1OCC	DAX1 inh-2 6.9 | DAX1 conf inactive | SF1 mutant ctr inactive
CC(=O)c1cc2c(cc1N(C(=O)Cn1nnc3ccccc31)C(C(=O)NCCC(C)C)c1cccnc1)OCO2 (centres undefined)	none (no result: DAX1 inh-1)
CCOC(=O)Cc1nnc(Nc2cccc(C)c2)c2ccccc12	none
Fc1ccc(N2CCN(C(=S)NCC3CCCO3)CC2)cc1 (centres undefined)	none
c1ccc(C2=NNC(=NC3CC3)SC2)cc1	hgDAF12 agonist 12, DAX1 inh-2 6.8 | DAX1 conf 5.3 | SF1 mutant ctr inactive
CC(=O)Nc1ccc(-c2csc(NC(=O)CCNC(=O)c3ccco3)n2)cc1	none
CCCN1CCN(CCCNC(=O)c2ccc3c(c2)NC(=O)c2ccccc2S3)CC1	DAX1 inh-2 6.1 | DAX1 conf 4.4 | SF1 mutant ctr inactive
O=C(CSc1nnc(-c2ccc(Br)cc2)o1)Nc1cccc(C(=O)O)c1	DAX1 inh-2 5.0 | DAX1 conf 6.1 | SF1 mutant ctr 5.4
CSc1nnc(-c2cc3c(-c4ccccc4)nn(C)c3s2)n1C	none
O=c1c2ccccc2n(Cc2ccco2)n1[C@@H](Cc1ccccc1)Cn1cc(C2CCCC2)nn1	none (no result: AHR act, DAX1 inh-1)
O=C(CSc1nnc(-c2ccncc2)o1)Nc1cc(F)ccc1F	hgDAF12 agonist 12.6, DAX1 inh-2 4.9 | DAX1 conf 5.2 | SF1 mutant ctr 5.9
CCC(CC)c1nnc(NC(=O)C2CC(=O)N(CCc3ccc(F)cc3)C2)s1 (centres undefined)	none
Cc1ccc2nc(-c3cccc(Br)c3)c(CC3CCCCC3)n2c1	hgDAF12 agonist 12.8, DAX1 inh-2 6.4 (no result: AHR act, DAX1 inh-1) | DAX1 conf 5.1 | SF1 mutant ctr 5.6
CCOc1ccc(S(=O)(=O)NC2CCCC2)cc1C	none
O=C(NC1CCCCC1)C(=O)c1c[nH]c2ccccc12	DAX1 inh-2 6.5 | DAX1 conf 8.5 | SF1 mutant ctr 5.5
CC[C@@]1(C(=O)OC)N[C@H](CN(C)C(=O)Nc2ccc(C(F)(F)F)cc2)[C@@H]2C(=O)N(Cc3ccccc3)C(=O)[C@@H]21	DAX1 inh-2 5.3, ssDAF12 agonist 2.5 | DAX1 conf inactive | SF1 mutant ctr inactive
